PubChem BioAssay AID1159580 (chemical genetic matrix, 2015)
Among all 5,500 compounds or so, about 2,000 (36%) were called active. About 18% were inconclusive and are not listed. This is one part of the list. A number with no mark means an inactive call. Rule as the data show it: active = normalized growth mostly below about 0.91 (no sharp cut-off); inconclusive = no clear call, values can overlap the other calls; inactive = mostly above about 0.92.

Experiment: chemical genetic growth profiling, strain panel (AID 1159580);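 also: tested at 20 µM; growth read once vehicle control cultures reached saturation at 30 °C; 1 = growth at the plate median or of vehicle wells; lower values mean less growth of the strain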
Settings: S. cerevisiae deletion strains, growth OD
[1] = locus YAR019C, strain CDC15, active compounds read low
[2] = locus YBL105C, strain PKC1, active compounds read low
[3] = locus YBR135W, strain CKS1, active compounds read low
[4] = locus YBR136W, strain MEC1, active compounds read low
[5] = locus YBR160W, strain CDC28, active compounds read low
[6] = locus YDL017W, strain CDC7, active compounds read low
[7] = locus YDL028C, strain MPS1, active compounds read low
[8] = locus YDL101C, strain DUN1, active compounds read low
[9] = locus YDL108W, strain KIN28, active compounds read low
[10] = locus YDL132W, strain cdc53, active compounds read low
[11] = locus YDL214C, strain PRR2, active compounds read low
[12] = locus YDR052C, strain DBF4, active compounds read low
[13] = locus YDR054C, strain cdc34, active compounds read low
[14] = locus YDR226W, strain ADK1, active compounds read low
[15] = locus YDR477W, strain SNF1, active compounds read low
[16] = locus YER123W, strain YCK3, active compounds read low
[17] = locus YER133W, strain GLC7, active compounds read low
[18] = locus YFL009W, strain cdc4, active compounds read low
[19] = locus YFL029C, strain CAK1, active compounds read low
[20] = locus YFR003C, strain YPI1, active compounds read low
[21] = locus YFR019W, strain FAB1, active compounds read low
[22] = locus YFR028C, strain CDC14, active compounds read low
[23] = locus YGR040W, strain KSS1, active compounds read low
[24] = locus YGR052W, strain FMP48, active compounds read low
[25] = locus YGR092W, strain DBF2, active compounds read low
[26] = locus YHR030C, strain SLT2, active compounds read low
[27] = locus YHR079C, strain IRE1, active compounds read low
[28] = locus YHR082C, strain KSP1, active compounds read low
[29] = locus YHR205W, strain SCH9, active compounds read low
[30] = locus YIL147C, strain SLN1, active compounds read low
[31] = locus YJL095W, strain BCK1, active compounds read low
[32] = locus YJL128C, strain PBS2, active compounds read low
[33] = locus YJL157C, strain FAR1, active compounds read low
[34] = locus YJR016C, strain ILV3, active compounds read low
[35] = locus YJR066W, strain TOR1 (second series), active compounds read low
[36] = locus YJR066W, strain TOR1, active compounds read low
[37] = locus YKL048C, strain ELM1, active compounds read low
[38] = locus YKL067W, strain YNK1, active compounds read low
[39] = locus YKL101W, strain HSL1, active compounds read low
[40] = locus YKL193C, strain SDS22, active compounds read low
[41] = locus YKL203C, strain TOR2, active compounds read low
[42] = locus YLR113W, strain HOG1, active compounds read low
[43] = locus YLR133W, strain CKI1, active compounds read low
[44] = locus YLR403W, strain SFP1, active compounds read low
[45] = locus YML070W, strain DAK1, active compounds read low
[46] = locus YMR001C, strain CDC5, active compounds read low
[47] = locus YMR205C, strain PFK2 (second series), active compounds read low
[48] = locus YMR277W, strain FCP1, active compounds read low
[49] = locus YNL006W, strain LST8, active compounds read low
[50] = locus YNL020C, strain ARK1, active compounds read low
[51] = locus YNL161W, strain CBK1, active compounds read low
[52] = locus YNL183C, strain NPR1, active compounds read low
[53] = locus YNL207W, strain RIO2, active compounds read low
[54] = locus YNL222W, strain SSU72, active compounds read low
[55] = locus YNL307C, strain MCK1 (second series), active compounds read low
[56] = locus YOL078W, strain AVO1, active compounds read low
[57] = locus YOL136C, strain PFK27, active compounds read low
[58] = locus YOR061W, strain CKA2, active compounds read low
[59] = locus YOR119C, strain RIO1, active compounds read low
[60] = locus YOR231W, strain MKK1, active compounds read low
[61] = locus YOR329C, strain SCD5, active compounds read low
[62] = locus YPL031C, strain PHO85, active compounds read low
[63] = locus YPL153C, strain RAD53, active compounds read low
[64] = locus YPL204W, strain HRR25, active compounds read low
[65] = locus YPL209C, strain IPL1, active compounds read low
[66] = locus YPL256C, strain CLN2, active compounds read low
[67] = locus YPR025C, strain CCL1, active compounds read low
[68] = locus YPR106W, strain ISR1, active compounds read low
[69] = locus YPR111W, strain DBF20, active compounds read low
[70] = strain NNK1, active compounds read low
[71] = strain TSCII, active compounds read low

`COC(=O)c1ccc(Oc2c(C(F)(F)F)oc3cc(O)ccc3c2=O)cc1` gave a normalized growth [1] of 0.976, a normalized growth [2] of 0.976 and a normalized growth [3] of 0.975. For the same compound, the normalized growth [4] was 0.974, the normalized growth [5] was 0.986 and the normalized growth [6] was 0.977. It also gave a normalized growth [7] of 0.979, a normalized growth [8] of 0.982 and a normalized growth [9] of 0.976. It also gave a normalized growth [10] of 0.961, a normalized growth [11] of 0.949 and a normalized growth [12] of 0.984. It also gave a normalized growth [13] of 0.959, a normalized growth [14] of 0.964 and a normalized growth [15] of 0.948. It also gave a normalized growth [16] of 0.924, a normalized growth [17] of 0.929 and a normalized growth [18] of 0.969. The normalized growth [19] was 0.976, the normalized growth [20] was 0.974 and the normalized growth [21] was 0.938. It also gave a normalized growth [22] of 0.965, a normalized growth [23] of 0.941 and a normalized growth [24] of 0.962. The normalized growth [25] was 0.948, the normalized growth [26] was 0.902 and the normalized growth [27] was 0.926. It also gave a normalized growth [28] of 1.01, a normalized growth [29] of 0.949 and a normalized growth [30] of 0.978. For the same compound, the normalized growth [31] was 0.904, the normalized growth [32] was 0.941 and the normalized growth [33] was 0.936. The normalized growth [34] was 0.974, the normalized growth [35] was 0.93 and the normalized growth [36] was 1.01. For the same compound, the normalized growth [37] was 0.968, the normalized growth [38] was 0.956 and the normalized growth [39] was 0.945. It also gave a normalized growth [40] of 0.967, a normalized growth [41] of 1.01 and a normalized growth [42] of 0.869. For the same compound, the normalized growth [43] was 0.95, the normalized growth [44] was 0.938 and the normalized growth [45] was 0.934. It also gave a normalized growth [46] of 0.972, a normalized growth [47] of 0.969 and a normalized growth [48] of 0.978. The normalized growth [49] was 0.972, the normalized growth [50] was 0.949 and the normalized growth [51] was 0.962. The normalized growth [52] was 1.02, the normalized growth [53] was 0.969 and the normalized growth [54] was 0.979. For the same compound, the normalized growth [55] was 0.95, the normalized growth [56] was 0.97 and the normalized growth [57] was 0.933. For the same compound, the normalized growth [58] was 0.968, the normalized growth [59] was 1.02 and the normalized growth [60] was 0.967. It also gave a normalized growth [61] of 0.975, a normalized growth [62] of 0.94 and a normalized growth [63] of 0.935. For the same compound, the normalized growth [64] was 0.95, the normalized growth [65] was 0.971 and the normalized growth [66] was 0.9. The normalized growth [67] was 0.98, the normalized growth [68] was 0.979 and the normalized growth [69] was 0.979. For the same compound, the normalized growth [70] was 0.973 and the normalized growth [71] was 0.96.

With `CC(=O)Oc1ccc2c(=O)c(Oc3ccc(Cl)cc3)c(C)oc2c1` the normalized growth [1] was 0.969, the normalized growth [2] was 0.964 and the normalized growth [3] was 0.968. It also gave a normalized growth [4] of 0.954, a normalized growth [5] of 0.962 and a normalized growth [6] of 0.963. It also gave a normalized growth [7] of 0.956, a normalized growth [8] of 0.951 and a normalized growth [9] of 0.958. It also gave a normalized growth [10] of 0.96, a normalized growth [11] of 0.938 and a normalized growth [12] of 0.959. For the same compound, the normalized growth [13] was 0.96, the normalized growth [14] was 0.957 and the normalized growth [15] was 0.945. It also gave a normalized growth [16] of 0.918, a normalized growth [17] of 0.939 and a normalized growth [18] of 0.97. The normalized growth [19] was 0.964, the normalized growth [20] was 0.968 and the normalized growth [21] was 0.979. The normalized growth [22] was 0.963, the normalized growth [23] was 0.953 and the normalized growth [24] was 0.887. For the same compound, the normalized growth [25] was 0.692, the normalized growth [26] was 0.802 (active) and the normalized growth [27] was 0.897. It also gave a normalized growth [28] of 0.917, a normalized growth [29] of 0.776 and a normalized growth [30] of 0.947. For the same compound, the normalized growth [31] was 0.7, the normalized growth [32] was 0.923 and the normalized growth [33] was 0.973. For the same compound, the normalized growth [34] was 0.964, the normalized growth [35] was 0.953 and the normalized growth [36] was 0.896. The normalized growth [37] was 0.933, the normalized growth [38] was 0.94 and the normalized growth [39] was 0.908. For the same compound, the normalized growth [40] was 0.953, the normalized growth [41] was 0.968 and the normalized growth [42] was 0.768 (active). For the same compound, the normalized growth [43] was 0.952, the normalized growth [44] was 0.887 and the normalized growth [45] was 0.921. For the same compound, the normalized growth [46] was 0.961, the normalized growth [47] was 0.935 and the normalized growth [48] was 0.969. It also gave a normalized growth [49] of 0.985, a normalized growth [50] of 0.952 and a normalized growth [51] of 0.965. For the same compound, the normalized growth [52] was 0.875, the normalized growth [53] was 0.953 and the normalized growth [54] was 0.97. The normalized growth [55] was 0.808, the normalized growth [56] was 0.95 and the normalized growth [57] was 0.933. The normalized growth [58] was 0.959, the normalized growth [59] was 0.995 and the normalized growth [60] was 0.834. It also gave a normalized growth [61] of 0.961, a normalized growth [62] of 0.935 and a normalized growth [63] of 0.954. The normalized growth [64] was 0.943, the normalized growth [65] was 0.96 and the normalized growth [66] was 0.909. It also gave a normalized growth [67] of 0.965, a normalized growth [68] of 0.955 and a normalized growth [69] of 0.941. For the same compound, the normalized growth [70] was 0.94 and the normalized growth [71] was 0.964.

Compound `FC(F)(F)c1ccc(C2Sc3ccccc3N=C3c4ccccc4CC32)cc1` (stereo not drawn) has a normalized growth [1] of 1.01, a normalized growth [2] of 1.03 and a normalized growth [3] of 1.01. The normalized growth [4] was 1, the normalized growth [5] was 1.02 and the normalized growth [6] was 1.01. It also gave a normalized growth [7] of 0.996, a normalized growth [8] of 1 and a normalized growth [9] of 0.994. It also gave a normalized growth [10] of 1.02, a normalized growth [11] of 1.02 and a normalized growth [12] of 1.01. The normalized growth [13] was 1.02, the normalized growth [14] was 0.996 and the normalized growth [15] was 1.03. For the same compound, the normalized growth [16] was 0.96, the normalized growth [17] was 1 and the normalized growth [18] was 1.01. For the same compound, the normalized growth [19] was 1, the normalized growth [20] was 1.02 and the normalized growth [21] was 0.985. For the same compound, the normalized growth [22] was 1.01, the normalized growth [23] was 1.02 and the normalized growth [24] was 1.04. The normalized growth [25] was 0.979, the normalized growth [26] was 0.97 and the normalized growth [27] was 1.01. The normalized growth [28] was 1.01, the normalized growth [29] was 0.953 and the normalized growth [30] was 1. It also gave a normalized growth [31] of 0.985, a normalized growth [32] of 0.973 and a normalized growth [33] of 1.02. For the same compound, the normalized growth [34] was 1.02, the normalized growth [35] was 0.999 and the normalized growth [36] was 0.993. For the same compound, the normalized growth [37] was 0.984, the normalized growth [38] was 1 and the normalized growth [39] was 1.04. For the same compound, the normalized growth [40] was 1.01, the normalized growth [41] was 1.1 and the normalized growth [42] was 0.87. For the same compound, the normalized growth [43] was 0.987, the normalized growth [44] was 0.991 and the normalized growth [45] was 0.981. It also gave a normalized growth [46] of 1.02, a normalized growth [47] of 0.995 and a normalized growth [48] of 1.02. It also gave a normalized growth [49] of 1, a normalized growth [50] of 1.01 and a normalized growth [51] of 1.03. For the same compound, the normalized growth [52] was 0.969, the normalized growth [53] was 1.02 and the normalized growth [54] was 1.01. The normalized growth [55] was 0.937, the normalized growth [56] was 0.998 and the normalized growth [57] was 0.993. It also gave a normalized growth [58] of 0.993, a normalized growth [59] of 1.02 and a normalized growth [60] of 1. It also gave a normalized growth [61] of 1.03, a normalized growth [62] of 1.06 and a normalized growth [63] of 1.03. The normalized growth [64] was 1.01, the normalized growth [65] was 1.02 and the normalized growth [66] was 0.951. For the same compound, the normalized growth [67] was 1.02, the normalized growth [68] was 0.996 and the normalized growth [69] was 0.985. For the same compound, the normalized growth [70] was 1.01 and the normalized growth [71] was 1.02.
